A selection: hits, their analogues and other compounds. The true share with any hit is near 6.9%.
L3MBTL1 block – inhibitors of human L3MBTL1; Q9Y468; Potency, µM (series often up to 57.1 µM), hits mostly inhibitors; 0.66% of 230,000 active; AlphaScreen L3MBTL1–H3K9me1 peptide binding; AID 485360; also: nearly all actives have a fitted effect of over 60% in size
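First, the protein-peptide complex forms for 30 min at room temperature (L3MBTL1 50 nM, biotinylated H3K9me1 peptide 75 nM). Next, compounds are pin-transferred and incubated 30 min. Finally, AlphaScreen beads are added and read after 30 min.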
PLK1 PBD inh – blocks phosphopeptide binding to human PLK1 polo-box domain | 2.8% of 360,000 active | Potency, µM, usual class: inhibitors | Plk1 PBD binding of FITC phosphopeptide, fluorescence polarization; also: series mostly up to about 57 µM; nearly all actives have a fitted effect of over 65% in size
VDR inhibitor – blocks the human vitamin D receptor | 0.93% of 400,000 active | VDR-SRC2-3 peptide fluorescence polarization, 2 h | P11473 | Potency, µM, actives largely listed as inhibitors
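Fluorescence polarization assay of small-molecule disruption of VDR binding to coregulator peptide SRC2-3. Compounds and controls pin-transferred, then read after 2 h incubation at ambient room temperature.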
JMJD2A Tudor inh – JMJD2A Tudor domain (human) inhibition. O75164. AlphaScreen JMJD2A-Tudor / H3K4me3 peptide binding. Potency, µM (series often up to 114 µM), actives largely listed as inhibitors. 4.4% of 390,000 active. AID 504339; also: nearly all actives have a fitted effect of over 50% in size
BAZ2B inh – blocks human BAZ2B; Q9UIF8; AlphaScreen BAZ2B-H3K14Ac peptide displacement; Potency, µM (titrated, usually from 114 µM), most hits filed as inhibitors; 4.4% of 360,000 active; also: nearly all actives have a fitted effect of over 60% in size
Target sequence (Q9UIF8 whole entry, looked up): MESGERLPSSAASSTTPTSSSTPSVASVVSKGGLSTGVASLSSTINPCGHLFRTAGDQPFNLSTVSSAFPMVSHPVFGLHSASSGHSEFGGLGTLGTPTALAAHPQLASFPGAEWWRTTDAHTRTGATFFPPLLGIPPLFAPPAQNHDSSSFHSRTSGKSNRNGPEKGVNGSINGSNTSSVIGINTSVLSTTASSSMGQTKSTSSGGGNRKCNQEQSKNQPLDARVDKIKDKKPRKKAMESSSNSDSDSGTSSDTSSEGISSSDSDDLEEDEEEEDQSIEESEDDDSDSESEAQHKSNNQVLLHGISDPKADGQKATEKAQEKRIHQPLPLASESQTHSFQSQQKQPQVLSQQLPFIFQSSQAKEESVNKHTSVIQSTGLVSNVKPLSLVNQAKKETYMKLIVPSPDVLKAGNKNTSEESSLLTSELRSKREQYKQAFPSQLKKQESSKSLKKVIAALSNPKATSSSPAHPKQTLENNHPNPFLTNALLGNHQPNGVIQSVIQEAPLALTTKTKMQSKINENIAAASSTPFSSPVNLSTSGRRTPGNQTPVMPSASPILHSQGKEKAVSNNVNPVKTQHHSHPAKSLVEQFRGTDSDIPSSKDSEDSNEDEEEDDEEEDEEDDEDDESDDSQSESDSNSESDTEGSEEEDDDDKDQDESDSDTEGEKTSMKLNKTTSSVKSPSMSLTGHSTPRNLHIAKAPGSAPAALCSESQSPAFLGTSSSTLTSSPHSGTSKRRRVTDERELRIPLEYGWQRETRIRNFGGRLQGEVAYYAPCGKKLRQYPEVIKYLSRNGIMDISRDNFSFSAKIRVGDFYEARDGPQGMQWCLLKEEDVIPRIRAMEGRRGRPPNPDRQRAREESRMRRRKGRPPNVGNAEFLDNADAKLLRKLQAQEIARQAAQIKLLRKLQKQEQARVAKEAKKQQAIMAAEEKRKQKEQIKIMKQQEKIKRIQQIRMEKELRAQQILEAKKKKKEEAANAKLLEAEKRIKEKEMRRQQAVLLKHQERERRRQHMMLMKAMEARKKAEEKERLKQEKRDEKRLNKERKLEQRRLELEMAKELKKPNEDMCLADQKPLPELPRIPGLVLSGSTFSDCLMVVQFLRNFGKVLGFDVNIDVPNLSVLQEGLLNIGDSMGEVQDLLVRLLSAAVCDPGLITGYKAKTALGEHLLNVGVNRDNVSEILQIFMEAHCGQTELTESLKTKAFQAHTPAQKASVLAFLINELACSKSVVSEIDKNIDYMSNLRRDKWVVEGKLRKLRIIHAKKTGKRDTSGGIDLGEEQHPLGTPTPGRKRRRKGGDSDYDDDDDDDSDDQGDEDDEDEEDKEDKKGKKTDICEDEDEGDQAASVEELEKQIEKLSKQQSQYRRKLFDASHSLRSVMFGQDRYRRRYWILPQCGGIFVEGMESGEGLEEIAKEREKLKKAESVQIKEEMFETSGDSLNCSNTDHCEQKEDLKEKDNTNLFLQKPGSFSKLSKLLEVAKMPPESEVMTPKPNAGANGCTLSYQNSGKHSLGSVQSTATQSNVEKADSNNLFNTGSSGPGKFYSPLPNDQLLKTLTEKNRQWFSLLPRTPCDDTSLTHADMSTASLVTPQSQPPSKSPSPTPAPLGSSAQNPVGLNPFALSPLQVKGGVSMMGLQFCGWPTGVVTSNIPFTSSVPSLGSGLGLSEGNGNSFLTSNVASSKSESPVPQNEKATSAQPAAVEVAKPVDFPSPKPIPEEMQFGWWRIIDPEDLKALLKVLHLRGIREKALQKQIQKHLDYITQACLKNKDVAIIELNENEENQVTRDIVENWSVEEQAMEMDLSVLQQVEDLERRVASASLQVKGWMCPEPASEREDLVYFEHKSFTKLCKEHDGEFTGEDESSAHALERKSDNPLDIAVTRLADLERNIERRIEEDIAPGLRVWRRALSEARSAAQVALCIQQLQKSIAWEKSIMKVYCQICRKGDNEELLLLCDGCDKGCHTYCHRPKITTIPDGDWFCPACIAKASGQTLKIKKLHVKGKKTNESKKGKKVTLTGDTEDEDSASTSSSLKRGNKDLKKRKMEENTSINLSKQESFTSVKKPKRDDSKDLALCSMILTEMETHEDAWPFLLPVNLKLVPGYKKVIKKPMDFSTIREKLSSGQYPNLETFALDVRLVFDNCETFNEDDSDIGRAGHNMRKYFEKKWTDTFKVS
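Protein-peptide AlphaScreen: BAZ2B 50 nM, b-H3K14Ac 50 nM, 1x PBS pH 7.4 + 0.01% Tween-20. Preincubation 30 min RT; cpd 30 min RT (top 110 uM); beads 20 min RT, light-protected.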
HP1b binding inh – inhibitors of HP1-beta chromodomain binding to methylated histone tails. P83916. AlphaScreen HP1-beta / biotin-H3K9me3 peptide binding. Potency, µM (titrated, usually from 114 µM), usual class: inhibitors. 0.56% of 390,000 active. AID 540317; also: nearly all actives have a fitted effect of over 70% in size
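AlphaScreen: HP1-beta (50 nM) preformed 30 min with biotin-H3(1-18)K9me3 peptide (50 nM) in PBS pH 7.4, 0.01% Tween-20. Compound added for 30 min at RT, then streptavidin donor/nickel chelate acceptor beads (10 ug/mL) for 30 min.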
Numbers stand for hits; i = inactive; ? = inconclusive; nt = not tested or not shown; ! = not active in a repeat; [ ] = remark or other dose. Calls follow the shape of the dose curve; as a rule, active = well fitted curve in the direction sought with a large enough effect; inconclusive = small, poorly fitted or top-dose-only effect, or another doubt; inactive = no such curve, though single readings can be large; an effect the other way counts as inactive or inconclusive.

SMILES	L3MBTL1 block	PLK1 PBD inh	VDR inhibitor	JMJD2A Tudor inh	BAZ2B inh	HP1b binding inh
COc1ccc(C2Nc3ccccc3C(=O)N2Cc2ccccc2)cc1COc1ccc(C)cc1 (stereo not drawn)	nt	nt	nt	i	nt	nt
CSc1cccc(NC(=S)N2CCCN(Cc3cccc(Cl)c3)C2)c1	nt	i	i	?	25µM	i
O=[N+]([O-])c1cccc(N/N=C/c2ccc(N3CCOCC3)cc2)c1	nt	i	i	35µM	18µM	40µM
COc1cccc(/C=N/NC(=O)c2cnccn2)c1O	?	i	i	i[11.4 µM]	79µM	i
O=[N+]([O-])c1cc2oc3c(c2c(C=NCc2ccccc2)c1O)CCCC3	i	i	i	70.8µM	i	?
COC(=O)/C=C/c1ccccc1S(=O)(=O)N(Cc1ccccc1)Cc1ccco1	nt	i	i	56.2µM!	50.1µM	i
CN1CCN(C(=S)NC(=O)c2ccc(Br)cc2)CC1	i	i	i	i	i	i
Cc1ccn2c(=O)cc(COc3ccc(NC(=O)COc4ccc(Cl)cc4)cc3)nc2c1	nt	nt	i	i	i	i
NC[C@@H]1O[C@@H](O[C@H]2[C@H](O)[C@H](O[C@@H]3O[C@H](CO)[C@@H](O)[C@H](N)[C@@H]3O)[C@@H](N)C[C@H]2N)[C@H](N)C[C@@H]1O	nt	nt	i	nt	nt	nt
O=C1C(c2ccccc2)SC(=Nc2ccccc2)N1S(=O)(=O)c1ccccc1 (stereo not drawn)	nt	16.8µM	89.1µM	i	?	?
Nc1nc(C2CC(=O)OC23CCCCC3)cs1 (stereo not drawn)	i	i	i	i	i	i
CN(C)[C@@H]1CCC[C@@H]1OC(=O)C(c1ccccc1)c1ccccc1	i	i	i	1.12µM	35.5µM	?
O=C(c1cccc(F)c1)n1nnc2ccccc21	nt	?	i	i	i	i
COc1ccc(/C(=N/O)C(C)(C)NO)cc1	nt	i	i	39.8µM	50.1µM	?
Cc1cc(C)cc(OCC(=O)Nc2nc(-c3ccccn3)cs2)c1	i	?	i	i	i	i
O=C(CCn1cnc2onc(-c3ccc(F)cc3)c2c1=O)Nc1ccc(F)c(Cl)c1	nt	nt	i	i	i	i
O=C(CS(=O)(=O)Cc1ccccc1)N1CCN(Cc2ccc3c(c2)OCO3)CC1	nt	26.7µM	?	?	i	?
Cc1nnc(N2C(=O)C(O)=C(C(=O)c3ccco3)C2c2ccc(F)cc2)s1 (stereo not drawn)	i	i	i	56µM	i	i
C#CCOCCOCCOCCNc1nc(N2CCN(C(=O)CCCCCCCCCCNC(=O)Cn3cc(C[C@@H](C)O)nn3)CC2)nc(N2CCN(C(=O)CCCCCCCCCCNC(=O)Cn3cc(C[C@@H](C)O)nn3)CC2)n1	i	i	i	i	i	i
COC(=O)CSc1ncc2c(n1)-c1ccccc1N(Cc1ccc(Cl)cc1)S2(=O)=O	nt	nt	i	i	i	i
CCOC(=O)c1ccc(OC(=O)c2cn(-c3cccc(OC)c3)c(=O)c3ccccc23)cc1	nt	nt	i	i	i	i
O=C(CNCCC1=CCCCC1)Nc1ccc(N2CCCCCC2)cc1	?	i	i	20µM	13µM	16µM
c1ccc(-c2sc3ccccc3c2-c2ccc(OCCN3CCOCC3)cc2)cc1	i	i	i	?	nt	i
O=C(CCN1C(=O)/C(=C/c2cccs2)SC1=S)Nc1ccc(C(=O)O)c(O)c1	nt	27µM	i	i	56µM	i
COc1ccc(CCNc2nc(-c3ccncc3)cs2)cc1OC	nt	?	i	i[11.4 µM]	i	i
SMILES	L3MBTL1 block	PLK1 PBD inh	VDR inhibitor	JMJD2A Tudor inh	BAZ2B inh	HP1b binding inh
Clc1cccc(CN2CCC3CC2c2cc(N4CCCCC4)ccc23)c1 (stereo not drawn)	nt	i	i	44.7µM	nt	?
CC(=O)/C(N=Nc1cc2c(cc1[N+](=O)[O-])OCCO2)=C(\C)O	i	?	?	17.8µM	i	i
O=[N+]([O-])c1ccc(CN2CCOCCOCCN(Cc3ccc([N+](=O)[O-])cc3)CCOCC2)cc1	i	i	i	?	?	i
Cc1ccc(C(=O)Nc2nc(=O)n(C(=O)CC(C)C)s2)cc1	i	i	?	i	i	i
O=C1S/C(=C\C=C\c2ccco2)C(=O)N1c1ccccc1	?	i	i	10µM	39.8µM	?
CCOC(=O)c1cc2c(C)n(-c3ccc(OCC)cc3)c(C)c2ccc1=O	i	i	i	?	50.1µM	?
COCCNCCCCOc1ccc(C)cc1[N+](=O)[O-]	i	i	i	2.82µM	56.2µM	i
CC(C)CCn1c(=O)c2cccnc2n(CC(=O)Nc2ccc(F)cc2)c1=O	nt	nt	i	i	i	i
Cn1c(/C(C#N)=N/O)nc2ccccc21	i	i	i	?	71µM	i
Cc1ccccc1NC(=O)CSCC(=O)Nc1ccccc1C	nt	i	i	i	i	i
O=C1NN=COc2ccccc21	i	i	i	i	56µM	i
O=C(Nc1nc2n(n1)C(c1ccc(F)cc1)C=C(c1ccc(Cl)cc1)N2)c1ccco1 (stereo not drawn)	nt	nt	i	i	i	i
COc1ccc(N2CCN(CC(O)COc3ccccc3C(C)(C)C)CC2)cc1 (stereo not drawn)	nt	nt	i	22µM	32µM	20µM
COc1cc(/C=C2/C(=O)NN(c3cccc(C)c3)C2=O)ccc1OC(=O)c1ccco1	i	2.99µM	50.1µM	i	?	i
CC1=NNC(=O)C1CCC(=O)N/N=C/c1ccco1 (stereo not drawn)	i	i	i	i	i	i
O=C1NC2c3c(I)sc(I)c3C(=O)C2O1 (stereo not drawn)	nt	?	i	i	nt	i
CCC1CN(C(=O)N2CCC(C(=O)Nc3ccccc3F)CC2)c2ccccc2O1 (stereo not drawn)	nt	i	i	i	i	i
O=C(CN1CCCCCC1)N/N=C/c1cccc(Cl)c1	i	i	i	79µM	50µM	i
C#CCNC(=O)c1cc(-c2ccccc2)sc1N	nt	i	nt	nt	nt	nt
Cc1ccc(N=N/C(=C\O)C(=O)c2ccncc2)cc1	nt	i	i	?	45µM	i
O=c1oc2ccccc2cc1-c1nc(-c2cccs2)cs1	nt	11.2µM	i	i	i	i
COc1ccc(-n2c(C)cc(/C=C3\C(=N)N4N=C(CC(=O)N5CCOCC5)SC4=NC3=O)c2C)c(OC)c1	nt	i	i	?	?	i
CN(C)CCCC(=O)c1ccc2c(c1)OCO2	nt	i	i	i	i	i
COc1ccc(S(=O)(=O)n2nc(OC(=O)c3ccncc3)cc2N)cc1	i	26.7µM	?	i	i	i
CCN(CC)Cc1cc(C(=O)O)c(C)o1	i	i	i	i	i	i
O=C(O)c1ccc(NC(=O)c2ccccc2NC(=O)c2cccc(F)c2)cc1	i	i	i	i	i	i
NNc1nc2ccc(Cl)cc2s1	i	i	i	79µM	50µM	i
Cc1ccc(-c2nc(CNC(=O)Nc3ccccc3)c(C)o2)cc1	nt	nt	i	i	i	i

Screening results from PubChem BioAssay.
